# Laboratory results from PubChem BioAssay (EPA / NIEHS).
# More than one record can exist for a structure, and the calls need not agree. Activity calls are given as the source filed them. Rule for the calls: active = hit-call score of the fitted dose curve at least 0.9, where 1 is the maximum; inactive = score below 0.9.
# Test: ATG_E_Box_CIS: Attagene CIS-FACTORIAL HepG2 Assay for human Enhancer Box (E-box) (AID 2282936)
# Details: HepG2 E-box cis-reporter transcription, actives raise or lower the signal
# Procedure: ATG_CIS is a cell-based, multiplexed-readout assay that uses HepG2, a human liver cell line, with measurements taken at 24 hours after chemical dosing in a 24-well plate.ATG_E_Box_CIS is one of 52 assay component(s) measured or calculated from the ATG_CIS assay. It is designed to make measurements of mRNA induction, a form of inducible reporter, as detected with fluorescence intensity signals by Reverse transcription polymerase chain reaction (RT-PCR) and Capillary electrophoresis technology.Data from the assay component ATG_E_Box_CIS was analyzed into 1 assay endpoint. This assay endpoint, ATG_E_Box_CIS, was analyzed with bidirectional fitting relative to DMSO as the negative control and baseline of activity. Using a type of inducible reporter, measures of mRNA for gain or loss-of-signal activity can be used to understand the reporter gene at the transcription factor-level as they relate to the gene USF1. Furthermore, this assay endpoint can be referred to as a primary readout, because this assay has produced multiple assay endpoints where this one serves a reporter gene function. To generalize the intended target to other relatable targets, this assay endpoint is annotated to the dna binding intended target family, where the subfamily is basic helix-loop-helix protein.
# Human liver HepG2 cells are transiently transfected with multiple reporter transcription units (MRTUs) in 6-well plates using FuGene 6 reagent (Roche; 3 ml FuGene/1 mg DNA). The MRTU constructs are regulated by a cis-regulating element (promoter). […] A major difference between the CIS and TRANS system is that in CIS activities of endogenous TFs are measured, whereas the TRANS assay evaluates changes in activities of exogenous, chimeric NR-Gal4 proteins. […] At the end of 24 hour incubation, total RNA was isolated using TriZol reagent (Invitrogen). The isolated RNA is then reverse-transcribed using oligo(dT) primer and Mo-MLV reverse transcriptase (Invitrogen) with DNAse I (Ambion) treatment for 30 min. The one-tenth of the produced cDNA was amplified by PCR using Taq DNA polymerase (Invitrogen) and two reporter sequence-specific primers. The PCR products were fluorescently labeled by primer extension with 6-arboxyfluorescein (6-FAM) 5'-labeled reporter sequence-specific primer (2 min at 95 C, 20 s at 68 C and 10 min at 72 C) and these products were digested with 5U of HpaI (New England Biolabs) for 2h at 37 C. The fragments were purified using Qiaquick PCR columns (Qiagen), analyzed on an ABI 3130xL genetic analyzer (Applied Biosystems) with peak positions identified by using a set of X-rhodamine (ROX)-labeled MapMarker1000 molecular weight standards (BioVentures). The raw capillary electrophoresis data was processed using Attagraph software (Attagene).
Compound,outcome,AC50
CCCCCCOC(=O)c1ccccc1,inactive,–
OCC(F)(F)C(F)(F)C(F)(F)C(F)F,inactive,–
O=C(O)C(F)(F)C(F)(F)C(F)(F)C(F)(F)C(F)(F)C(F)(F)C(F)(F)C(F)(F)C(F)(F)C(F)F,inactive,–
CCCCCC=O,inactive,–
FC(F)(I)C(F)(F)C(F)(F)C(F)(F)I,inactive,–
CCC(=O)OCCc1ccccc1,inactive,–
CCCCOCCOCCOC(=O)CCCCC(=O)OCCOCCOCCCC,inactive,–
FC(F)(F)C(F)(F)C(F)(F)C(F)(F)C(F)(F)C(F)(F)C(F)(F)Br,inactive,–
O=C(O)C(F)(F)C(F)(F)C(F)(F)C(F)(F)F,inactive,–
FC(F)(F)C(F)(F)C(F)(F)C(F)(F)C(F)(F)C(F)(F)CCS,inactive,–
O=P(O)(O)OCCC(F)(F)C(F)(F)C(F)(F)C(F)(F)C(F)(F)C(F)(F)F,inactive,–
CCCCCCC(C)OC(=O)CCCCC(=O)OC(C)CCCCCC (stereo not given),inactive,–
CCN(CC)c1ccc2c(C)cc(=O)oc2c1,inactive,–
OCCCC(F)(F)C(F)(F)C(F)(F)C(F)(F)C(F)(F)C(F)(F)C(F)(F)F,inactive,72.9 µM (active)
COC(=O)CCC(F)(F)C(F)(F)C(F)(F)C(F)(F)F,inactive,–
O=C(O)C(F)(F)C(F)(F)C(F)(F)C(F)(F)C(F)(F)C(F)(F)C(F)(F)C(F)(F)C(F)(F)C(F)(F)C(F)(F)C(F)(F)F,inactive,–
CC(C)(C)c1ccc(OC2CCCCC2O)cc1 (stereo not given),inactive,–
CCc1c(Br)c(Br)c(Br)c(Br)c1Br,inactive,–
O[Si](c1ccccc1)(c1ccccc1)c1ccccc1,–,15.8 µM (active)
O=S(=O)(OCC(F)F)C(F)(F)F,inactive,–

Compound,outcome,AC50
CCCCCCCOC(=O)c1ccccc1C(=O)OCCCCCCC,inactive,–
C=CC(=O)OCC(F)(F)C(F)(F)C(F)(F)C(F)(F)C(F)(F)C(F)(F)C(F)(F)F,inactive,–
CC(=O)Nc1ccc(N=Nc2cc(C)ccc2O)cc1,inactive,–
FC(F)(F)C(F)(F)C(F)(F)C(F)(F)C(F)(F)C(F)(F)CC1CO1 (stereo not given),inactive,–
O=S(=O)(OCCOC(F)(F)F)C(F)(F)F,inactive,–
O=S(=O)(O)c1ccc2ccccc2c1,inactive,–
FC(F)(F)C(F)(F)C(F)(F)C(F)(F)C(F)(F)C(F)(F)C(F)(F)I,inactive,–
FC(F)(F)C(F)(F)C(F)(F)CI,inactive,–
O=C(O)C(F)(F)C(F)(F)C(F)(F)C(F)(F)C(F)(F)C(F)(F)C(F)(F)C(F)(F)Cl,inactive,–
CN(C)Cc1ccccc1O,inactive,–
FC(F)(F)C(F)(F)C(F)(F)C(F)(F)C(F)(F)CCI,inactive,–
C1COCCN1,inactive,–
Nc1cc(Cl)c(N)c(Cl)c1,inactive,–
CS(C)(=O)=O,inactive,–
FC(F)(F)C(F)(F)C(F)(F)C(F)(F)C(F)(F)C(F)(F)C(F)(F)C(F)(F)F,inactive,–
OCC(F)(F)C(F)(F)C(F)(F)F,inactive,–
FC(F)(F)C(F)(F)C(F)(F)C(F)(F)CCI,inactive,–
O=C(O)C(F)(F)C(F)(F)C(F)F,inactive,–
C=CC/C=C/C/C=C/C/C=C/C,inactive,–
